Screening results from PubChem BioAssay.
The list is not random: actives were taken first. Their share in the collection is about 21%.
Shiga toxin inh = Shiga toxin inhibition | AID 2315 | 290,000 tested, 9.2% active | Vero cells, Shiga toxin protein synthesis inhibition reporter | inhibition, % at 38.7 µM; in the data active = inhibition mostly above about 28%, no sharp cut-off; inactive = mostly below about 43%; note: 0% is about no effect
Sm TGR block = S. mansoni TGR enzyme inhibition; Potency, µM (series often up to 114 µM), without a hit: top-dose activity change, negative = inhibition, usual class: inhibitors; purified TGR, DTNB reduction, TNB absorbance 405 nm; AID 485364; 360,000 tested, 3% active; note: potency is the fitted concentration of half-maximal effect; % is set by controls: 0 for no effect and ±100 for the full control effect; nearly all actives have a fitted effect of over 60% in size
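Kinetic colorimetric format: TGR-catalysed, NADPH-driven DTNB reduction monitored via TNB absorbance. Enzyme dispensed at 20 nM; compound exposure 15 min at room temperature before reaction start.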
Pf growth 96h = P. falciparum growth inhibition at 96 hours | P. falciparum luciferase reporter growth, 96 h | Potency, µM (highest dose often 28.7 µM), for inactives: at the top dose activity change, negative = inhibition, most hits filed as inhibitors | 320,000 tested, 6.9% active; note: potency is the fitted concentration of half-maximal effect; % is set by controls: 0 for no effect and ±100 for the full control effect
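Compounds incubated with erythrocytes infected by luciferase-expressing P. falciparum (2% hematocrit, 0.05% parasitemia final) for 96 hours, 37 C in 5% CO2. Growth inhibition scored as decreased luciferase luminescence.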
Cycloheximide cs = counter-screen for Shiga toxin inhibitors: cycloheximide protein synthesis inhibition; cell reporter, cycloheximide protein synthesis inhibition counterscreen; max response, %; 300,000 tested, 12% active; in the data active = max response mostly above about 13%, no sharp cut-off; inactive = mostly below about 14%; note: read at 38.3 µM for the half of the compounds with a filed dose; 0% is about no effect
Pf growth 48h = inhibits P. falciparum growth in the first generation, 48 h; P. falciparum luciferase growth in erythrocytes, 48 h; Potency, µM (doses to about 28.7 µM), for the others: at the highest dose activity change, negative = inhibition, usual class: inhibitors; 310,000 tested, 5.9% active; note: potency is the fitted concentration of half-maximal effect; % is set by controls: 0 for no effect and ±100 for the full control effect
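Luciferase-expressing P. falciparum in infected erythrocytes (2% hematocrit, 0.1% parasitemia final) in RPMI 1640/0.5% Albumax were exposed to compound for 48 hours at 37 C, 5% CO2; growth read as luminescence.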
NS1 function inh = influenza NS1 inhibition | Potency, µM (doses to about 46.1 µM), inactives show at the top dose activity, positive = more growth | 270,000 tested, 0.4% active | AID 2326; calls by dose curve; note: potency is the fitted concentration of half-maximal effect; actives are rising curves; nearly all actives have a fitted effect of over 50% in size
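Recovery from NS1-induced slow growth read by OD600 in budding yeast switched to galactose assay medium (pH 6.0, -URA) at 1:100 dilution. Compound 23 nl per well; the matching strain lacking NS1 serves as control.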
Numbers without * were called inactive; i = inactive; ? = inconclusive; nt = no result given; ! = not active in a repeat. Unless noted, calls come from the whole dose curve; as a rule, active = well fitted curve in the direction sought with a large enough effect; inconclusive = small, poorly fitted or top-dose-only effect, or another doubt; inactive = no such curve, though single readings can be large; an effect the other way counts as inactive or inconclusive.

SMILES	Shiga toxin inh	Sm TGR block	Pf growth 96h	Cycloheximide cs	Pf growth 48h	NS1 function inh
O=C(CNC(=O)c1ccco1)Nc1ccc(F)cc1	52.0	0.7%	-12.8%	12.1	39.7%	3.4%
CCOC(=O)c1c(C)[nH]c(C)c1S(=O)(=O)N1CCC(C(=O)Nc2ccc(OCC)cc2)CC1	nt	-1.0%	nt	nt	nt	nt
COc1cc(NC(=O)C2CCCO2)c(OC)cc1Cl (centres undefined)	-6.3	-10.8%	-21.1%	-3.5	1.4%	-7.6%
c1ccc2[nH]c(SCc3cscn3)nc2c1	65.0*	-3.3%	?	35.4*	61.3%	-10.0%
CCOC(=O)N1CCN(C(=O)CCCn2nc(C)c3sc4ccccc4c3c2=O)CC1	67.9*	10.5%	13.9%	13.3	5.22µM*	-63.2%
c1cc2[nH]snc2c2nc(C3CC3)nc12	31.2	0.0%	62.1%	28.1*	19.5%	-87.0%
O=C(Cn1nnc(-c2ccccc2F)n1)N1CCCCC1	49.6*	13.2%	7.0%	35.4*	148.5%	-7.6%
Cc1ccc(OCC(=O)O)c(-n2nc3ccccc3n2)c1	-14.8	-34.2%	-23.8%	1.3	7.9%	-9.4%
O=C(COc1cc(O)c2c(=O)cc(-c3ccccc3)oc2c1)c1cccc([N+](=O)[O-])c1	nt	-12.4%	0.0%	0.5	4.15µM*	6.9%
O=C(NCc1csc(-c2cccs2)n1)Nc1ccc(C(F)(F)F)cc1	-6.7	5.9%	?	-1.4	-3.9%	4.5%
CC1CCCN(C2(O)C(=O)Nc3ccc(Cl)cc32)C1 (centres undefined)	9.7	-0.2%	?	0.8	-3.8%	-2.7%
COC(=O)c1noc(-c2ccc(C)cc2)n1	-5.8	-1.3%	0.5%	-1.4	nt	-48.0%
COc1ccc(NC(=O)Cc2csc(COc3cccc(C)c3)n2)c(OC)c1	nt	2.1%	nt	nt	nt	nt
Cc1ccc(CN(C(=O)Cn2nnc3ccccc32)C(C(=O)NCc2ccco2)c2ccc(C)o2)cc1 (centres undefined)	42.2*	0.2%	?	16.0*	?	14.6%
O=C1NC(c2ccccc2)(C(F)(F)F)C(=O)N1Cc1cccnc1 (centres undefined)	96.3*	5.4%	?	47.2*	25.8%	-9.2%
CCCCSc1nc(C)cc(C)c1S(=O)(=O)c1ccccc1C	-9.9	10.2%	10.4µM*	-1.8	?	-4.2%
COc1cccc(CN(C)C(=O)c2ccc(OCC(=O)N3CCOCC3)c(OC)c2)c1	nt	-8.6%	-18.9%	nt	-7.7%	nt
CCOc1ccc(NC(=O)c2cc3cc4ccc(C)cc4nc3o2)cc1	20.2	-2.5%	?	7.7	5.1%	nt
O=C(CCSc1ccc(Cl)c(Cl)c1)NC12CC3CC(CC(C3)C1)C2	77.3	-2.9%	1.1%	27.1*	?	-25.8%
CCOc1ccc(N2C(=O)Nc3ccc(Br)cc3C2(O)C(=O)NCCCN(C)C)cc1 (centres undefined)	-8.8	3.9%	?	1.1	2.5%	4.9%
O=C1C(=O)c2ccccc2C(O)=C1Cc1ccccc1	nt	nt	nt	nt	nt	-30.2%
O=C(CSc1ccc(Cl)cc1)NC(=O)NCc1ccco1	19.4	-23.5%	50.1%	-0.8	12.2%	nt
CC(=O)Nc1nnc(S(=O)(=O)N2CCN(c3ccc([N+](=O)[O-])cc3Cl)CC2)s1	-3.5	4.8%	-20.7%	-10.4	8.2%	9.4%
CCC(NC(=O)Nc1cc(OC)ccc1OC)c1c(-n2cccc2)sc2c1CCN(CC)C2 (centres undefined)	nt	-21.2%	nt	nt	nt	nt
CC1(C(=O)N2CC3(CC(c4cccc(NC(=O)CC(c5ccccc5)c5ccccc5)c4)=NO3)C[C@@H]2C(N)=O)CC1 (some centres undefined)	-1.4	13.4%	?	-0.8	?	-32.4%
SMILES	Shiga toxin inh	Sm TGR block	Pf growth 96h	Cycloheximide cs	Pf growth 48h	NS1 function inh
Cc1ccc(NC(=O)CCc2nnc3ccc(NCc4ccco4)nn23)cc1	18.4	-35.6%	?	35.3*	?	6.2%
Cc1ccc2nc(C)cc(Nc3ccc([N+](=O)[O-])cc3)c2c1	-9.7	2.7%	?	-6.2	0.738µM*	nt
O=C(O)Cn1nnnc1-c1ccc(F)cc1	-13.4	?	nt	0.9	-6.4%	-7.2%
COc1ccc(NC(=O)CSc2nc3c(c(=O)[nH]2)CN(Cc2ccccc2)CC3)cc1Cl	nt	1.0%	nt	nt	nt	nt
CN(C)c1ccc(-c2nc3ccccc3c(=O)[nH]2)cc1	37.5*	-0.4%	67.5%	36.1*	-14.1%	-9.6%
COc1ccc(C2c3[nH]c4ccccc4c3C[C@H]3C(=O)N(C)CC(=O)N23)cc1OC (some centres undefined)	-5.2	-13.8%	?	-3.2	?	-0.5%
COc1cc(/C=C2\Oc3cc(O)ccc3C2=O)ccc1O	70.3*	1.0%	?	50.9*	147.4%	-1.1%
COc1ccc2c(c1OC)C(=O)N(c1cccc(C)c1)C2=O	56.0	8.0%	0.0%	43.4*	12.1%	-53.4%
CC(=O)c1ccc(OCC(O)CNCc2ccc3c(c2)OCO3)cc1 (centres undefined)	-4.5	-15.8%	-27.2%	0.6	2.62µM*	-3.2%
O=S(=O)(Cc1ccccc1)N1CCN(Cc2ccc(Br)cc2)CC1	30.9*	-28.1%	?	34.8*	28.4%	-14.3%
O=S(=O)(NCCc1cn(S(=O)(=O)c2ccccc2)c2ccccc12)c1ccccc1	-1.5	nt	nt	-4.4	nt	nt
COc1ccccc1C(=O)NCCC(=O)N1CCN(c2ccccc2O)CC1	nt	-18.4%	?	nt	11.7µM*	nt
CCOc1ccc(NC(=O)c2ccc(-c3ccccc3)s2)cc1	nt	-7.0%	nt	nt	nt	nt
O=C(CN1C(=O)NC2(CCCC2)C1=O)OCc1cc(=O)n2cc(Br)ccc2n1	67.0*	12.9%	46.1%	47.6*	0.8%	3.9%
O=c1c(=Nc2ccccc2O)c(=O)c2ccccc12	108.5*	0.3%	9.0%	21.5*	14.7%	-1.9%
CN1CC(=O)N2C(Cc3c([nH]c4ccccc34)[C@H]2c2ccc3c(c2)OCO3)C1=O (some centres undefined)	nt	nt	?	nt	-6.2%	nt
O=C(C1=C[C@@H](C2CC2)C[C@@H](OCCCCO)O1)N1CCN(Cc2ccc3c(c2)OCO3)CC1	-8.4	104.4%	?	-1.9	?	-1.1%
COc1cccc(C(=O)NC(=NCCc2c[nH]c3ccc(OC)cc23)Nc2nc(C)cc(C)n2)c1	nt	45.7%	nt	nt	nt	nt
Cc1[nH]nc(Sc2ccccn2)c1[N+](=O)[O-]	43.7*	5.0%	15.8%	14.7	34.3%	4.8%
O=C(COc1ccc(Br)cc1Br)NC(=O)NC1CCCC1	141.9*	9.7%	130.2%	59.2*	126.9%	nt
CCc1ccc2nc(N(CCCN(C)C)C(=O)c3ccc(S(=O)(=O)N4CCCc5ccccc54)cc3)sc2c1	-6.3	-4.0%	?	-1.1	?	6.0%
CCCC(NS(=O)(=O)c1ccc(-c2ccc(=O)[nH]n2)s1)c1cccs1 (centres undefined)	23.3*	-8.1%	?	23.5*	3.8%	8.7%
CCOC(=O)C(C)n1nc(C)c2sc3ccccc3c2c1=O (centres undefined)	1.2	39.8µM*	20.1%	2.6	-33.7%	-56.8%
CCOc1ccc(Oc2ccc(C(F)(F)F)cc2NC(=O)C2=COCCO2)cc1	nt	-2.3%	?	nt	14.7µM*	nt
CO[C@H]1[C@H](O[C@H]2O[C@@H](C)[C@@H](O[C@@H]3C[C@](C)(O)[C@H](OC(=O)CC(C)C)[C@H](C)O3)[C@@H](N(C)C)[C@@H]2O)[C@@H](CC=O)C[C@@H](C)[C@@H](O)/C=C\C=C/C[C@@H](C)OC(=O)C[C@H]1OC(C)=O	nt	nt	0.405µM*	nt	4.55µM*	nt
CCOc1ccc2nc(NC(NC(C)=O)(C(=O)OC)C(F)(F)F)sc2c1 (centres undefined)	-15.9	8.2%	7.38µM*	4.8	4.5%	-8.7%
